High-throughput results as filed in PubChem BioAssay.
Compounds with a hit are over-represented: about 7.3% of the library has one in this group of screens.
FMDV antiviral: antivirals against foot and mouth disease virus. FMDV antiviral cell-based qHTS. 410,000 compounds, 1.2% hits. Potency, µM (doses to about 57.9 µM), actives largely listed as inhibitors; calls by dose curve; tested in HEK293T cells; further: read-out not given here; nearly all actives have a fitted effect of over 45% in size
VACV mCherry inh: vaccinia inhibition (mCherry reporter); Vaccinia virus mCherry reporter infection, fluorescence; 310,000 compounds, 0.63% hits; Potency, µM (titrated, usually from 36.5 µM), actives largely listed as inhibitors; AID 720579; calls by dose curve; tested in A549 cells; further: nearly all actives have a fitted effect of over 35% in size
HCMV inh: blocks human cytomegalovirus replication | HFF cells, HCMV-luciferase reporter, 72 h; active compounds read low | activity change, negative = inhibition, % at 57.5 µM | 410,000 compounds, 4.5% hits; in the data active means activity change below about -60%; inconclusive means no clear call, values can overlap the other calls; inactive means above about -39%
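Inhibition of viral replication was scored as loss of reporter luminescence in HFFs infected with HCMV-luciferase (MOI 1 PFU/cell) for 72 h; compounds tested at 2 doses, normalized to buffer and Salinomycin controls.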
HCV inhibitor: HCV inhibition. 340,000 compounds, 3.4% hits. Huh7.5.1 HCVcc-Cre infection, luciferase reporter, 44 h. Potency, µM (highest dose often 41.8 µM), actives largely listed as inhibitors; active means well fitted inhibition curve with a large enough effect; inconclusive means small, poorly fitted or top-dose-only effect, or another doubt; inactive means no such curve, though single readings can be large or run the other way
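After 44 h co-culture of compound, cells and HCVcc-Cre (~0.5 moi), substrate is added for 15 min at room temperature and luciferase measured over 15 sec. Cells were seeded at 1,000/well and pre-cultured 4 h.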
Vaccinia Venus: inhibitors of vaccinia virus (Venus reporter) | Vaccinia virus Venus reporter expression, fluorescence | Potency, µM (series often up to 36.5 µM), actives largely listed as inhibitors | 330,000 compounds, 0.46% hits | AID 720580; calls by dose curve; tested in A549 cells; further: nearly all actives have a fitted effect of over 30% in size
Numbers stand for hits; i = inactive; ? = inconclusive; nt = not tested or not shown; + = active, no number; ! = a repeat was not active; [ ] = remark or other dose.

SMILES | FMDV antiviral | VACV mCherry inh | HCMV inh | HCV inhibitor | Vaccinia Venus
C=C1SC(Nc2c(C)cc(C)cc2C)=NC12CCCCC2 | ? | i | -89 | i | i
Cc1ccc2oc(C(=O)N(Cc3sccc3C)C3CCS(=O)(=O)C3)c(C)c2c1 (centres undefined) | ? | i | i | nt | i
CN1C[C@@H]2[C@@H]3C(=O)N(Cc4ccccc4)C(=O)[C@@H]3[C@](Cc3ccccc3)(C1=O)N2C(=O)c1ccc(F)cc1 | i | ? | i | i | ?
Cc1c(-c2cccc(NC(=O)c3ccc(F)c(F)c3)c2)nc2ncccn12 | i | i | i | nt | i
COC(=O)C1=C(c2ccc(OCc3ccccc3)cc2)C[C@@H]2CC[C@H]1N2C(=O)NCCCc1ccccc1 | i | i | ? | 6.3µM | ?
CCc1cc2c(=O)c(-c3nc4ccccc4[nH]3)coc2c(CN2CCCCC2C)c1O (centres undefined) | ? | i[7.34 µM] | i | ? | i[7.34 µM]
O=C(COC(=O)COc1cccc(C(F)(F)F)c1)Nc1ccc(N2CCOCC2)cc1 | i | nt | i | i | nt
Cc1ccc(Sc2ccc(/C=N/O)cc2[N+](=O)[O-])cc1 | i | ? | i | 11.2µM | ?
NC(=O)CC(NC(=O)c1ccccc1)c1ccc(N2CCN(c3ccc(F)cc3)CC2)c([N+](=O)[O-])c1 (centres undefined) | i | i | ? | 11µM | ?
CCC1CCCCN1Cc1c(O)ccc2c(=O)c(-c3ccccc3)coc12 (centres undefined) | i | i | -92 | i | i
O=C(Nc1ccc2c(c1)OCCO2)c1ccc(Cl)cc1 | i | nt | i | i | nt
COc1ccccc1CCNC(=O)C1CCN(c2nnc(C)c3c(C)n(-c4ccc(C)cc4)nc23)CC1 | i | 14µM | -93! | ? | 10µM
FC(F)(F)c1nnc2c(Sc3ccccc3)nc3ccc(Cl)cc3n12 | ? | nt | -102.9 | 11.2µM | nt
Cc1ccc(-n2nc3c(N4CCC(C(=O)NCc5ccccc5C)CC4)nnc(C)c3c2C)cc1 | i | nt | nt | 6.3µM | nt
CC(C)CN(C(=O)C1COc2ccccc2O1)c1c(N)n(CC(C)C)c(=O)[nH]c1=O (centres undefined) | i | nt | i | i | nt
COC(/C=C/Nc1ccc(OC)cc1)=C(C#N)C#N | nt | i | i | i | i
CCOc1ccc(S(=O)(=O)N2CCCC(C(=O)N3CCN(c4ccccc4)CC3)C2)cc1 (centres undefined) | 28µM | i | i | ? | i
Cn1c(=O)c2c(nc(SCCN3CCCCC3)n2Cc2ccc(Cl)cc2)n(C)c1=O | i | ? | -95 | 35µM | i
C[C@@H]1CN([C@@H](C)CO)C(=O)CCCn2nncc2CO[C@@H]1CN(C)S(=O)(=O)c1ccc(Oc2ccccc2)cc1 | i | i | i | nt | i
CN1C(=S)SC(/[N+]([O-])=C/c2ccc(Cl)cc2)C1(C)C (centres undefined) | i | i | -65.2 | i | i
O=C(COC(=O)c1cc(S(=O)(=O)N2CCOCC2)c(Cl)cc1Cl)c1ccc[nH]1 | i | nt | i | i | nt
CCN(CC)c1ccc(N=C2C(=O)Nc3ccccc32)cc1 | i | i | -96 | ? | i
CN1CCN(C(=S)c2ccc(OCC(=O)Nc3cccc(C(F)(F)F)c3)cc2)CC1 | 20µM | i[1.46 µM] | -63.1 | ? | ?
CC(C)c1nc(SCC(=O)Nc2nc3c(s2)CCCC3)c2ccccc2n1 | nt | i | ? | ? | i
CCOc1ccc(OCC)c(NC(=O)c2cc(S(=O)(=O)N3CCCC3)cn2C)c1 | i | i | i | nt | i
SMILES | FMDV antiviral | VACV mCherry inh | HCMV inh | HCV inhibitor | Vaccinia Venus
COc1ccc(NC(=O)CN2C(=O)C(C)(C)c3cc(S(=O)(=O)N4CCCCC4)ccc32)cc1Cl | i | i | i | nt | i
CN1CCN(c2ccc(C(CC(N)=O)NC(=O)c3ccccc3)cc2[N+](=O)[O-])CC1 (centres undefined) | i | i | -62 | i | i
Cc1ccc2cc(CCNC(=O)c3cccc([N+](=O)[O-])c3)c(=O)[nH]c2c1C | 22.4µM | i | i | i | i
CCN(CC(=O)NCc1cccs1)C(=O)/C=C/c1cc(OC)c(OC)c(OC)c1 | i | i | i | i | i
Cc1ccc(NC(=O)c2ccc3c(c2)OCCO3)nc1 | 15.8µM | i | i | ? | i
COc1ccc(CCNC(=O)Cn2c(=O)n(Cc3ccco3)c(=O)c3ccc(Cl)cc32)cc1OC | i | i | ? | 11µM! | i
O=C(CSc1nc2ccccc2nc1Cc1ccccc1F)Nc1cccc(C(F)(F)F)c1 | i | i | i | nt | i
Cc1ccc(N2CCN(C(=O)c3cc(C(=O)c4ccccc4C)c[nH]3)CC2)c(C)c1 | i | nt | i | 11.2µM | nt
CC1CCCCN1Cc1c(O)ccc2c(=O)c(-c3ccccc3)coc12 (centres undefined) | i | i | -69! | ? | i
CCC1CN(C(=O)N2CCC(C(=O)N(C)Cc3ccccc3)CC2)c2ccccc2O1 (centres undefined) | i | i | i | nt | i
CCOc1ccc(NC(=O)c2nnn(-c3ccc(F)c(Cl)c3)c2C)cc1 | i | i | i | nt | i
NS(=O)(=O)c1ccc(CCNC(=O)CSc2nc3c(sc(=S)n3-c3ccccc3)c(=O)[nH]2)cc1 | i | ? | i | nt | i
O=C(CSc1nnc(-c2ccc(O)cc2)n1Cc1ccco1)c1cccs1 | i | nt | i | i | nt
Cc1cc(C)cc(NC(=S)N(Cc2ccc(Cl)cc2)Cc2ccc(C(=O)O)cc2)c1 | i | i | i | i | i
CCOc1ccccc1CNC(=O)c1cnn(-c2ccc(C)cc2)c1-n1cccc1 | i | i | ? | nt | i
CCn1c2ccccc2c2cc(NC(=O)c3cccc([N+](=O)[O-])c3)ccc21 | i | i | i | 2.24µM | i
CCn1c2ccccc2c2cc(NC(=O)c3ccc(C)c([N+](=O)[O-])c3)ccc21 | i | i | i | ? | i
COc1ccc2c(c1)C(CC(C)=O)N(c1ccc(-c3cnc(OC)nc3)cc1)C(c1ccsc1)=C2 (centres undefined) | i | i | i | nt | i
Cn1c(=O)c2c(nc(SCc3nc(N)nc(N4CCCCC4)n3)n2C)n(C)c1=O | i | i | -69.3 | i | i
Cc1ccc(-n2ncc3c(Nc4cccc(C(F)(F)F)c4)ncnc32)cc1C | i | i | -64.8 | nt | i
O=C(O)c1ccccc1N=Cc1c(O)n(-c2nccs2)c(=O)c2ccccc12 | i | i[7.34 µM] | ? | i | i[7.34 µM]
CCn1c(=O)c(C(=O)NNC(=O)c2ccccc2F)c(O)c2ccccc21 | i | ? | ? | ? | i
COc1ccc2c(c1)C(CC(C)=O)N(c1ccc(-c3cccs3)cc1)C(c1ccsc1)=C2 (centres undefined) | i | i | -90 | nt | i
Cc1cc(C)cc(C(=O)NC(CC(N)=O)c2ccc(N3CCN(c4ccccc4)CC3)c([N+](=O)[O-])c2)c1 (centres undefined) | i | i | i | i | i
CCn1c(=O)c(C(=O)NNC(=O)c2ccccc2Cl)c(O)c2ccccc21 | i | i | ? | 14.1µM | i
SMILES | FMDV antiviral | VACV mCherry inh | HCMV inh | HCV inhibitor | Vaccinia Venus
CCOc1ccc(CCNC(=O)c2ccc3c(c2)nc2n3CCOC2)cc1OCC | i | i | i | nt | i
Cc1cc(Cl)ccc1OCC(=O)N1CCOc2ccc(CN3C[C@@H](C)O[C@@H](C)C3)cc2C1 | i | i | nt | nt | i
COc1ccccc1Cc1c(-c2ccco2)nc2c(C)cc(Br)cn12 | 14µM | i | nt | nt | i
CCOc1ccc2nc(NC3=NC(C)(C)C=C(C)N3)nc(C)c2c1 | ? | nt | i | ? | nt
CCOc1ccc(CN(C)C(=O)CCc2ccc(S(=O)(=O)N3CCCCCC3)cc2)cc1 | ? | nt | -60 | 4µM | nt
Cc1nnc(NC(=O)CSc2nnc(CC(=O)Nc3ccccc3C)n2C)s1 | i | i | i | i | i
CCOC(=O)[C@]12Cc3cc4ccccc4cc3[C@H]1N(Cc1ccccc1)C(=O)c1cc(OC)ccc12 | 7.9µM | ? | -91 | nt | ?
O=C(Cc1cccs1)Nc1nc2c(s1)CCCC2 | i | nt | -73 | ? | nt
Cc1ccc(-n2nc3c(N4CCC(C(=O)NCc5ccccc5Cl)CC4)nnc(C)c3c2C)cc1 | ? | ? | i | nt | 10µM
CCOc1cc(Br)c(COc2ccc(C)nc2[N+](=O)[O-])cc1OCC | i | i | -90 | 8.9µM | i
Cn1cnc(S(=O)(=O)N2CCC[C@@H]2c2noc3ccccc23)c1 | nt | nt | i | nt | nt
